CYP2C19 act = human CYP2C19 activators, primary screen, biochemical, luminescence. recombinant CYP2C19, luciferin-H EGE luminescence; active compounds read high; 0 = fully inhibited enzyme, 1 = untreated enzyme. activation factor at 5 µM. 96,000 tested, under 10 active;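 active = activation factor of at least 2 at 5 µM in the primary screen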;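 also: 0 = wells with 2.5 mM tranylcypromine and 1 = vehicle-only wells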
CYP2C9 activ = human CYP2C9 activators, primary screen, biochemical, luminescence; Cytochrome P450 2C9 (Homo sapiens), P11712; recombinant CYP2C9, luciferin-H conversion; active compounds read high; factor 1 = untreated enzyme, 0 = blocked; activation factor at 5 µM; 96,000 compounds, 1.4% hits;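 active = activation factor of 2 or more for CYP2C9 at a 5 µM dose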;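 also: 0 = sulfaphenazole-blocked wells and 1 = vehicle-only wells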
Target sequence (P11712 whole entry, looked up): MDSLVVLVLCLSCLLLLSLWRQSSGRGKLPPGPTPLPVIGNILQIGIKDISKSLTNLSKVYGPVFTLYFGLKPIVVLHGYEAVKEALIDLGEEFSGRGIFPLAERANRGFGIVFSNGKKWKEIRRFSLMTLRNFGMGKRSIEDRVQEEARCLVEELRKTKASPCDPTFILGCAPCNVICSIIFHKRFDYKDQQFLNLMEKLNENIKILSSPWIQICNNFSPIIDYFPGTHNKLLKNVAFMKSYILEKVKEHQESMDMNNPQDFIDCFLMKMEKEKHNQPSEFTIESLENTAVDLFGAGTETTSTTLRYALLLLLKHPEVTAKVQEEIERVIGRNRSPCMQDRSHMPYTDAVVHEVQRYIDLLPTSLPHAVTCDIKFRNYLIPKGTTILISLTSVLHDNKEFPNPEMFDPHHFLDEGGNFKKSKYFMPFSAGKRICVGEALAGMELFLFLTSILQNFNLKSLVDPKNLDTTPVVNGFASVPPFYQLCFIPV
Cav3 T inh = Cav3.2 calcium influx blockers – cell-based, Fluo-4 calcium fluorescence, FDSS, MLSMR library, primary screen; AID 449739, 2010; B-score at 10 µM; 100,000 compounds, 4% hits; Cav3.2-expressing cells; active compounds read low;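 active = single-dose well whose peak fluorescence ratio is a statistical outlier from its plate by either plate-standardised score or position-corrected B-score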
CYP2C9 inhib = blockers of cytochrome P450 2C9 activity – biochemical, luminescence, ADME assay, primary screen | P11712 | CYP2C9 Supersomes, luciferin-H conversion | inhibition, % at 5 µM | 96,000 compounds, 20% hits | AID 777, 2007;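 active = blocking of liver enzyme CYP2C9 beyond about 50% at 5 µM, limit read from the data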
CYP2C19 inh = blockers of cytochrome P450 2C19 activity – biochemical, luminescence, ADME assay, primary screen; 96,000 compounds, 21% hits; P33261; AID 778, 2007; CYP2C19 Supersomes, luciferin-H EGE luminescence, 30 min; inhibition, % at 5 µM;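 active = CYP2C19 inhibition above a set limit at 5 µM in the primary screen, cut at about 50% in these data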;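 also: plate controls were negative control wells for no effect and 2.5 mM tranylcypromine positive control for full effect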
Numbers without * were called inactive; . = no result given. Sampled rows, rich in hits. Any-hit rate of the full collection: about 27%.

SMILES	CYP2C19 act	CYP2C9 activ	Cav3 T inh	CYP2C9 inhib	CYP2C19 inh
COc1ccc(CCC(=O)N2CC(C)OC(C)C2)cc1 (stereo not given)	0.7	0.9	0.027	10	28
O=C(Nc1ccccc1)N1CCC(n2c(=O)[nH]c3ccccc32)CC1	0.7	0.3	0.87	72*	28
COc1ccc(CN(C(=O)c2oc3ccccc3c2C)C2CCS(=O)(=O)C2)cc1OC (stereo not given)	0.2	0	0.94	96*	75*
CC(=O)NCCn1c(SCC(=O)NCc2ccco2)nc2ccccc2c1=O	0.2	1.2	-0.51	-15	85*
CCCc1cc(Nc2cccc(OCC)c2)n2ncnc2n1	0.8	0.5	-0.065	48	19
Cc1cc(OCC(=O)N2CCOCC2)ccc1NC(=O)C1CCCCC1	1	1.1	0.024	-10	-4
C#CCOCCOCCOCCNc1nc(N2CCN(C(=O)C([C@@H](C)CC)n3cc(C(N)COC(=O)C(F)(F)F)nn3)CC2)nc(N2CCN(C(=O)C([C@@H](C)CC)n3cc(C(N)CC(C)C)nn3)CC2)n1 (stereo not given in full)	.	.	-1.1	.	.
Cc1ccc(-c2cc(C(F)F)n3ncc(C(=O)Nc4c(C)nn(Cc5ccccc5Cl)c4C)c3n2)cc1	0.8	0.1	-1.5	89*	17
CCCn1nc2cc(C(=O)N(CC)c3ccc(OC)cc3)ccc2c1OCC	0.8	0.7	-0.56	26	17
CCCCNC(=O)c1cc(-c2ccc(OC)cc2)on1	0.5	0.8	-0.31	20	47
Cc1ccc(/C=N\NC(=O)Cn2c(C)nc3ccccc32)o1	1	0.9	1.2	10	4
CNS(=O)(=O)c1cccc(C(=O)Nc2cccc(Cl)c2)c1	0.3	0.4	-0.58	62*	70*
CCOC(=O)CNC(=O)CNC(=O)Cn1ccc2ccccc2c1=O	1.1	1.1	-0.1	-7	-6
CCCCNc1nc(CC)c2c(c1C#N)CCCC2	0.7	0.6	-0.07	38	26
O=C(CSc1nnc(-c2ccncc2)n1-c1ccc(F)cc1)NC(=O)NCc1ccco1	.	.	0.035	.	.
CC(=O)N(Cc1ccco1)C1(C(=O)NC2CCCC2)CCCCC1	0.9	0.9	-0.74	13	10
O=C(CNC(=O)c1ccco1)OCc1ccc(Cl)cc1	0.2	0.8	1.4	19	82*
Cc1ccc(OCCCCn2cnc3ccccc32)c(C)c1	0.7	0.6	-2.6	38	35
COC(=O)c1c(C)oc2ccc(OC(=O)c3cccs3)cc12	1	0.1	-0.024	85*	-1
CCn1c(SCC(=O)Nc2nonc2C)nnc1-c1ccoc1C	0.7	0.9	0.87	9	33
O=C(CCc1ccc(S(=O)(=O)N2CCOCC2)cc1)NCCc1ccccn1	0.9	0.8	0.67	20	6
Cc1cc(C(=O)CSc2nnnn2-c2ccc(O)cc2)c(C)n1Cc1ccc2c(c1)OCO2	0	0.7	-2.3	25	99*
O=C(CSCc1ccc(Cl)cc1)NCc1ccc2c(c1)OCO2	0.7	0	-6.1*	100*	32
C/C=C(\C)CN1CCN(c2ccccc2F)CC1	0.3	0.8	1.1	23	73*
Cc1onc(-c2c(F)cccc2Cl)c1C(=O)Nc1ccc(S(=O)(=O)Nc2ncccn2)cc1	1.1	1.1	-0.13	-12	-15
SMILES	CYP2C19 act	CYP2C9 activ	Cav3 T inh	CYP2C9 inhib	CYP2C19 inh
Cc1ccc(SCc2c(C#N)c3ccccc3n2C)cc1	.	.	-1.2	.	.
COc1ccc(CCn2c(SCC(=O)Nc3cc(C)on3)nc3ccccc3c2=O)cc1OC	0.4	0.5	.	51*	64*
O=C(NCc1ccco1)c1cc2nc(C3CC3)cc(C(F)(F)F)n2n1	0.9	0.7	.	28	6
CC(NC(=O)CCCCCN1C(=O)c2ccccc2C1=O)c1ccc2c(c1)CCCC2 (stereo not given)	0.5	0.1	-3.7*	92*	49
COc1ccccc1CNC(=O)C1CCN(Cc2nc(-c3cccc(Cl)c3)oc2C)CC1	0.7	1.7	-5.8*	-65	28
O=S(=O)(NCCSc1nnc(-c2ccco2)n1-c1ccccc1)c1ccccc1	0.2	0.2	-0.11	83*	76*
